The text below walks through data of PubChem BioAssay (EPA / NIEHS).

The AC50 is the concentration giving half of the maximal activity seen.

Read-out in test [1]: Interferon-gamma inducible Protein 10 (IP10), CXCL10 (gene 3627)
The test can be described thus: BSK_hDFCGF_IP10: BioMAP Diversity Plus: hDFCGF Assay for Interferon-gamma inducible Protein 10 (IP10) Biomarker Activity (AID 2283053). Particulars: primary human foreskin fibroblasts; actives raise or lower the signal. Put shortly: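 Human foreskin fibroblast primary cells (hDFCGF system) were dosed with chemical and assayed at 24 h; IP-10 measured by ELISA. Activity fitted bidirectionally relative to DMSO negative control as baseline.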

Read-out in test [2]: Urokinase-type plasminogen activator receptor (uPAR), PLAUR (gene 5329)
Kind of test: BSK_CASM3C_uPAR: BioMAP Diversity Plus: CASM3C Assay for Urokinase-type plasminogen activator receptor (uPAR) Biomarker Activity (AID 2283054).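 Note: cell-surface uPAR protein level quantified by ELISA.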 To be noted: primary human coronary artery smooth muscle cells; actives raise or lower the signal.

Read-out in test [3]: Vascular cell adhesion molecule 1 (VCAM1), VCAM1 (gene 7412)
The test can be described thus: BSK_CASM3C_VCAM1: BioMAP Diversity Plus: CASM3C Assay for Vascular cell adhesion molecule 1 (VCAM1) Biomarker Activity (AID 2283055).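 Note: VCAM-1 protein level quantified by ELISA on the cells.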 Particulars: primary human coronary artery smooth muscle cells; actives raise or lower the signal.

Read-out in test [4]: Epidermal growth factor receptor (EGFR), EGFR (gene 1956)
Kind of test: BSK_hDFCGF_EGFR: BioMAP Diversity Plus: hDFCGF Assay for Epidermal growth factor receptor (EGFR) Biomarker Activity (AID 2283057). To be noted: primary human foreskin fibroblasts; actives raise or lower the signal. Put shortly: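 Primary human foreskin fibroblasts were exposed to compound for 24 h, after which cell-surface EGFR was quantified by ELISA. Activity was fitted bidirectionally against the DMSO negative control as baseline.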

Read-out in test [5]: Interleukin-8 (IL8), CXCL8 (gene 3576)
The test can be described thus: BSK_hDFCGF_IL8: BioMAP Diversity Plus: hDFCGF Assay for Interleukin-8 (IL8) Biomarker Activity (AID 2283058). To be noted: primary human foreskin fibroblasts; actives raise or lower the signal. Put shortly: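 ELISA read-out of IL-8 from primary human foreskin fibroblast cultures taken 24 h after dosing; values are bidirectional fits relative to DMSO vehicle.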

Test [6] in a line: BSK_hDFCGF_Proliferation: Cell Proliferation Assessment in the BioMAP Diversity Plus: hDFCGF Assay (AID 2283059).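 Note: curves fitted for both rise and fall of signal versus DMSO baseline.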 To be noted: primary human foreskin fibroblasts. Put shortly: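 This proliferation readout used SRB total-protein staining of human foreskin fibroblasts […], normalized to DMSO with bidirectional curve fitting.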
Read-out in test [7]: Macrophage colony-stimulating factor (MCSF), CSF1 (gene 1435)
The test can be described thus: BSK_hDFCGF_MCSF: BioMAP Diversity Plus: hDFCGF Assay for Macrophage colony-stimulating factor (MCSF) Biomarker Activity (AID 2283060). To be noted: primary human foreskin fibroblasts; actives raise or lower the signal. The gist of the method:
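ELISA read-out of M-CSF in human dermal foreskin fibroblast cultures, 24 h after chemical dosing; gain or loss of signal fitted bidirectionally relative to DMSO baseline.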

Test [8] is described as follows: BSK_hDFCGF_SRB: Viability Assessment in the BioMAP Diversity Plus: hDFCGF Assay (AID 2283061).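 Note: cells exposed to compound for 24 h before the read.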 Particulars: primary human foreskin fibroblasts. Put shortly: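 Primary human foreskin fibroblasts; 24 h post-dose; fixed 10% TCA, stained 0.1% SRB, A560 read; total protein as overt cytotoxicity measure; curves fit bidirectionally vs DMSO control.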
Read-out in test [9]: TIMP metallopeptidase inhibitor 1 (TIMP1), TIMP1 (gene 7076)
Kind of test: BSK_hDFCGF_TIMP1: BioMAP Diversity Plus: hDFCGF Assay for TIMP metallopeptidase inhibitor 1 (TIMP1) Biomarker Activity (AID 2283062). Particulars: primary human foreskin fibroblasts; actives raise or lower the signal. The gist of the method:
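ELISA readout of TIMP-1 from human dermal foreskin fibroblast cultures 24 h post-dosing. Curves were fitted in both directions against DMSO baseline, with SRB total-protein staining in parallel cultures as a cytotoxicity check.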

Read-out in test [10]: Monokine induced gamma interferon (MIG), CXCL9 (gene 4283)
The test can be described thus: BSK_hDFCGF_MIG: BioMAP Diversity Plus: hDFCGF Assay for Monokine induced gamma interferon (MIG) Biomarker Activity (AID 2283063). To be noted: primary human foreskin fibroblasts; actives raise or lower the signal. Put shortly: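 Fibroblasts (human foreskin, primary) dosed, 24 h, MIG by ELISA; fit bidirectional vs DMSO.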

Read-out in test [11]: Matrix Metallopeptidase 1 (MMP1), MMP1 (gene 4312)
Kind of test: BSK_hDFCGF_MMP1: BioMAP Diversity Plus: hDFCGF Assay for Matrix Metallopeptidase 1 (MMP1) Biomarker Activity (AID 2283064). To be noted: primary human foreskin fibroblasts; actives raise or lower the signal. Put shortly: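 Primary human foreskin fibroblasts exposed to chemicals for 24 h; MMP1 measured by ELISA. Cytotoxicity tracked by SRB staining in parallel cultures; bidirectional fit relative to DMSO.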

Read-out in test [12]: Vascular cell adhesion molecule 1 (VCAM1), VCAM1 (gene 7412)
Kind of test: BSK_hDFCGF_VCAM1: BioMAP Diversity Plus: hDFCGF Assay for Vascular cell adhesion molecule 1 (VCAM1) Biomarker Activity (AID 2283065). Particulars: primary human foreskin fibroblasts; actives raise or lower the signal. Put shortly: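 ELISA read-out of VCAM-1 on human skin fibroblasts, 24 h post-dose; gain or loss of signal fitted bidirectionally against DMSO baseline.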

Read-out in test [13]: Plasminogen activator inhibitor-1 (PAI1), SERPINE1 (gene 5054)
The test can be described thus: BSK_hDFCGF_PAI1: BioMAP Diversity Plus: hDFCGF Assay for Plasminogen activator inhibitor-1 (PAI1) Biomarker Activity (AID 2283066). Particulars: primary human foreskin fibroblasts; actives raise or lower the signal. The gist of the method:
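Human foreskin fibroblasts in the hDFCGF system were dosed with compound for 24 h; PAI-1 was quantified by ELISA. Bidirectional curve fitting used DMSO as negative control and baseline.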

Read-out in test [14]: Intercellular Adhesion Molecule 1 (ICAM1), ICAM1 (gene 3383)
The test can be described thus: BSK_KF3CT_ICAM1: BioMAP Diversity Plus: KF3CT Assay for Intercellular Adhesion Molecule 1 (ICAM1) Biomarker Activity (AID 2283067). Particulars: primary human keratinocytes with fibroblasts; actives raise or lower the signal. The gist of the method:
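ELISA readout of ICAM-1; KF3CT human skin co-culture (keratinocytes + foreskin fibroblasts), 24 h post-dose; gain/loss fit vs DMSO baseline.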

Read-out in test [15]: Interferon-gamma inducible Protein 10 (IP10), CXCL10 (gene 3627)
The test can be described thus: BSK_KF3CT_IP10: BioMAP Diversity Plus: KF3CT Assay for Interferon-gamma inducible Protein 10 (IP10) Biomarker Activity (AID 2283068). To be noted: primary human keratinocytes with fibroblasts; actives raise or lower the signal. The gist of the method:
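Signal is secreted/surface IP-10 by ELISA in a human primary skin co-culture of keratinocytes and foreskin fibroblasts, taken 24 h post-dosing; DMSO served as negative control.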

A short description of test [16]: BSK_KF3CT_SRB: Viability Assessment in the BioMAP Diversity Plus: KF3CT Assay (AID 2283069).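 Note: total protein by sulforhodamine B staining as a cytotoxicity measure; read 24 h after compound addition.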 To be noted: primary human keratinocytes with fibroblasts. Put shortly: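 Human keratinocyte and foreskin fibroblast co-culture exposed to chemical for 24 h. Total protein measured in parallel cultures by 0.1% sulforhodamine B staining after 10% TCA fixation, read at 560 nm; bidirectional fit relative to DMSO.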

Read-out in test [17]: Interleukin-1 alpha (IL1a), IL1A (gene 3552)
The test can be described thus: BSK_KF3CT_IL1a: BioMAP Diversity Plus: KF3CT Assay for Interleukin-1 alpha (IL1a) Biomarker Activity (AID 2283070). Particulars: primary human keratinocytes with fibroblasts; actives raise or lower the signal. The gist of the method:
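Primary human keratinocyte plus foreskin fibroblast co-culture, dosed and measured at 24 h in 96-well plates. IL-1a level quantified by ELISA; bidirectional fit relative to DMSO.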

Read-out in test [18]: TIMP metallopeptidase inhibitor 2 (TIMP2), TIMP2 (gene 7077)
The test can be described thus: BSK_KF3CT_TIMP2: BioMAP Diversity Plus: KF3CT Assay for TIMP metallopeptidase inhibitor 2 (TIMP2) Biomarker Activity (AID 2283071). To be noted: primary human keratinocytes with fibroblasts; actives raise or lower the signal. The gist of the method: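 Human primary keratinocyte/foreskin fibroblast co-culture dosed with chemical and sampled at 24 h. TIMP-2 levels quantified by ELISA; bidirectional fitting against DMSO negative control as baseline.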

Read-out in test [19]: Transforming growth factor beta 1 (TGFb1), TGFB1 (gene 7040)
Kind of test: BSK_KF3CT_TGFb1: BioMAP Diversity Plus: KF3CT Assay for Transforming growth factor beta 1 (TGFb1) Biomarker Activity (AID 2283072). To be noted: primary human keratinocytes with fibroblasts; actives raise or lower the signal. The gist of the method: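 Human keratinocyte plus foreskin fibroblast primary co-culture, dosed with chemical for 24 h. TGF-b1 quantified by ELISA. Activity fitted bidirectionally against DMSO negative control as baseline.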

Molecules are shown by their SMILES. Activity calls are given as the source filed them. Rule for the calls: active = hit-call score of the fitted dose curve at least 0.9, where 1 is the maximum; inactive = score below 0.9.

As for `Cc1ccc2n[nH]nc2c1`, the result in test [1], in test [2], in test [3], in test [4], in [5] and in test [6] was inactive. The outcome in test [7], in test [8], in [9], in test [10], in test [11] and in [12] was inactive. The outcome in test [13], in test [14], in test [15], in test [16], in test [17] and in test [18] was inactive. In addition, the outcome in [19] was inactive.

Regarding `CCCCCCCCCC=O`, the outcome in test [1], in [2], in [3], in test [4], in [5] and in test [6] was inactive. The outcome in test [7], in test [8], in test [9], in [10], in [11] and in test [12] was inactive. The outcome in [13], in test [14], in test [16], in [17], in test [18] and in test [19] was inactive. Moreover, the AC50 in test [15] was 11.9 µM (active).

With `O=C(O)c1cn(C2CC2)c2cc(N3CCNCC3)c(F)cc2c1=O`, the outcome in test [1], in test [2], in [3], in test [4], in [5] and in test [6] was inactive. The outcome in test [8], in [9], in [10], in test [11], in test [12] and in test [13] was inactive. Also, the outcome in [14], in test [15], in test [16], in test [17], in [18] and in test [19] was inactive.

Consider `CC(C)c1ccc(C(C)C)cc1`, for which the result in [1], in [4], in test [5], in test [7], in [9] and in test [10] was inactive. In addition, the outcome in [11], in [12], in test [14], in test [15], in test [16] and in [17] was inactive. Moreover, in test [19], the outcome was inactive. Moreover, the AC50 in test [2] was 20 µM (active); in test [3], 32.6 µM (active); in test [6], 33.4 µM (active); in [8], 36.1 µM (active); in test [13] it was 36.2 µM (active); in test [18], 31.8 µM (active).

`CCCCCCCCCCCCCCCCCC(=O)OCC(CC)CCCC` (configuration not stated): the result in [1], in test [2], in test [3], in test [4], in test [5] and in test [6] was inactive. The outcome in test [7], in test [8], in test [9], in [10], in test [11] and in test [12] was inactive. The result in [13], in [14], in test [15], in [16], in [17] and in test [18] was inactive. The outcome in test [19] was inactive.

For the compound `O=C=NC1CCC(CC2CCC(N=C=O)CC2)CC1` (configuration not stated), the outcome in test [1], in [2], in test [3], in test [4], in test [5] and in [8] was inactive. The result in test [9], in [10], in test [11], in [12], in [14] and in [15] was inactive. The result in test [16], in test [17], in [18] and in test [19] was inactive. Further, the values for the concentration at half-maximal activity (AC50) in test [6], in test [7] and in [13] were 28.5 µM (active), 4.84 µM (active) and 25.6 µM (active), respectively.

On to `O=C(O)C[C@H](O)C[C@H](O)/C=C/c1c(C2CC2)nc2ccccc2c1-c1ccc(F)cc1`, for which the outcome in test [1], in test [2], in [4], in test [5], in test [7] and in test [8] was inactive. Further, the result in [9], in test [10], in [11], in test [12], in test [14] and in [15] was inactive. For the same compound, the result in test [16], in test [17], in test [18] and in [19] was inactive. Moreover, the results for the AC50 in test [3], in [6] and in test [13] were 0.0041 µM (active), 0.992 µM (active) and 2.96 µM (active), respectively.
